{
  "source": "PubChem BioAssay (NCATS)",
  "note": "Values joined by “and” are separate entries in the source; they are usually repeats but may differ in a detail not shown here. Equal values may be shown once. Inconclusive results are not listed. Active and inactive are the calls of the source. Calls follow the shape of the dose curve; as a rule, active = well fitted inhibition curve with a large enough effect; inconclusive = small, poorly fitted or top-dose-only effect; inactive = flat fitted curve, though single readings scatter. % is scaled to controls: 0 for no effect and ±100 for the full control effect.",
  "data": [
    {"system": "not listed separately", "assay": "Drug repurposing screens with cells derived from glioblastoma tumor samples (AID 1345199); also: nearly all actives have a fitted effect of over 40% in size", "details": "GBM patient neurospheres viability, ATP luminescence, 48 h; at 45.9 µM (top of the series); tumour line D", "procedure,_shortened": "(§1)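 Four patient lines of CD133+ GBM neurospheres were screened at several concentrations; hits were retested in those lines plus three slower-growing GBM lines, using 48-hour treatment and ATP-based viability.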", "values": [
      {"smiles": "CC(=O)Nc1ccc(S(=O)(=O)Nc2cc(C)on2)cc1", "activity, negative = cell killing": "-21% (inactive)"},
      {"smiles": "C[C@H]1NCc2cc(-c3ccc4c(=O)c(C(=O)O)cn(C5CC5)c4c3OC(F)F)ccc21", "activity, negative = cell killing": "27.3% (inactive)"},
      {"smiles": "COc1ccccc1OCC1CNC(=O)O1", "note": "(stereo unspecified)", "activity, negative = cell killing": "-0.575% (inactive)"},
      {"smiles": "CCC(C(=O)NC(=O)NC(C)=O)c1ccccc1", "note": "(stereo unspecified)", "activity, negative = cell killing": "-13.3% (inactive)"},
      {"smiles": "Cc1ccccc1C(=O)N1CC/C(=N\\OS(=O)(=O)O)c2ccc(Cl)cc21", "activity, negative = cell killing": "-7.25% (inactive)"},
      {"smiles": "CC(C(=O)O)c1ccc(/C=C2\\CCCCC2=O)cc1", "note": "(stereo unspecified)", "activity, negative = cell killing": "-17% (inactive)"},
      {"smiles": "O=C(CO)[C@@H](O)[C@H](O)[C@@H](O)CO", "activity, negative = cell killing": "-8.89% (inactive)"},
      {"smiles": "CC(=O)N(CC(O)CO)c1c(I)c(C(=O)NCCO)c(I)c(C(=O)NCC(O)CO)c1I", "note": "(stereo unspecified)", "activity, negative = cell killing": "12.9% (inactive)"},
      {"smiles": "CC(NN)c1ccccc1", "note": "(stereo unspecified)", "activity, negative = cell killing": "-5.52% (inactive)"},
      {"smiles": "CCCCCOc1ccc(C2SC(=O)NC2=O)cc1OCC", "note": "(stereo unspecified)", "activity, negative = cell killing": "-4.3% (inactive)"},
      {"smiles": "CCCc1c2oc(C(=O)O)cc(=O)c2cc2c(=O)cc(C(=O)O)n(CC)c12", "activity, negative = cell killing": "-8.4% (inactive)"},
      {"smiles": "Cc1ccc(O)cc1", "activity, negative = cell killing": "-8.77% (inactive) and -8.54% (inactive)"},
      {"smiles": "CC(CCc1ccc2c(c1)OCO2)NN", "note": "(stereo unspecified)", "activity, negative = cell killing": "-1.96% (inactive)"}
    ]},
    {"system": "not listed separately", "assay": "Drug repurposing screens with cells derived from glioblastoma tumor samples (AID 1345199); also: nearly all actives have a fitted effect of over 40% in size", "details": "GBM patient neurospheres viability, ATP luminescence, 48 h; at 46 µM (top of the series); tumour line A", "procedure,_shortened": "as §1", "values": [
      {"smiles": "C[C@H]1NCc2cc(-c3ccc4c(=O)c(C(=O)O)cn(C5CC5)c4c3OC(F)F)ccc21", "activity, negative = cell killing": "-27.3% (inactive)"},
      {"smiles": "COc1ccccc1OCC1CNC(=O)O1", "note": "(stereo unspecified)", "activity, negative = cell killing": "-28.8% (inactive)"},
      {"smiles": "CCC(C(=O)NC(=O)NC(C)=O)c1ccccc1", "note": "(stereo unspecified)", "activity, negative = cell killing": "-27.9% (inactive)"},
      {"smiles": "Cc1ccccc1C(=O)N1CC/C(=N\\OS(=O)(=O)O)c2ccc(Cl)cc21", "activity, negative = cell killing": "-14.2% (inactive)"},
      {"smiles": "CC(C(=O)O)c1ccc(/C=C2\\CCCCC2=O)cc1", "note": "(stereo unspecified)", "activity, negative = cell killing": "-27.9% (inactive)"},
      {"smiles": "O=C(CO)[C@@H](O)[C@H](O)[C@@H](O)CO", "activity, negative = cell killing": "-12.2% (inactive)"},
      {"smiles": "CC(NN)c1ccccc1", "note": "(stereo unspecified)", "activity, negative = cell killing": "-23.7% (inactive)"},
      {"smiles": "CCCc1c2oc(C(=O)O)cc(=O)c2cc2c(=O)cc(C(=O)O)n(CC)c12", "activity, negative = cell killing": "-11% (inactive)"},
      {"smiles": "Cc1ccc(O)cc1", "activity, negative = cell killing": "-10.9% (inactive)"}
    ]},
    {"system": "not listed separately", "assay": "Drug repurposing screens with cells derived from glioblastoma tumor samples (AID 1345199); also: nearly all actives have a fitted effect of over 40% in size", "details": "GBM patient neurospheres viability, ATP luminescence, 48 h; at 46.1 µM (top of the series); tumour line C", "procedure,_shortened": "as §1", "values": [
      {"smiles": "CC(=O)Nc1ccc(S(=O)(=O)Nc2cc(C)on2)cc1", "activity, negative = cell killing": "-0.236% (inactive)"},
      {"smiles": "C[C@H]1NCc2cc(-c3ccc4c(=O)c(C(=O)O)cn(C5CC5)c4c3OC(F)F)ccc21", "activity, negative = cell killing": "-18% (inactive)"},
      {"smiles": "COc1ccccc1OCC1CNC(=O)O1", "note": "(stereo unspecified)", "activity, negative = cell killing": "4.79% (inactive)"},
      {"smiles": "CCC(C(=O)NC(=O)NC(C)=O)c1ccccc1", "note": "(stereo unspecified)", "activity, negative = cell killing": "-4.25% (inactive)"},
      {"smiles": "Cc1ccccc1C(=O)N1CC/C(=N\\OS(=O)(=O)O)c2ccc(Cl)cc21", "activity, negative = cell killing": "2.94% (inactive)"},
      {"smiles": "CC(C(=O)O)c1ccc(/C=C2\\CCCCC2=O)cc1", "note": "(stereo unspecified)", "activity, negative = cell killing": "3.8% (inactive)"},
      {"smiles": "O=C(CO)[C@@H](O)[C@H](O)[C@@H](O)CO", "activity, negative = cell killing": "8.07% (inactive)"},
      {"smiles": "CC(=O)N(CC(O)CO)c1c(I)c(C(=O)NCCO)c(I)c(C(=O)NCC(O)CO)c1I", "note": "(stereo unspecified)", "activity, negative = cell killing": "-5.5% (inactive)"},
      {"smiles": "CC(NN)c1ccccc1", "note": "(stereo unspecified)", "activity, negative = cell killing": "-0.872% (inactive)"},
      {"smiles": "CCCCCOc1ccc(C2SC(=O)NC2=O)cc1OCC", "note": "(stereo unspecified)", "activity, negative = cell killing": "-14.2% (inactive)"},
      {"smiles": "CCCc1c2oc(C(=O)O)cc(=O)c2cc2c(=O)cc(C(=O)O)n(CC)c12", "activity, negative = cell killing": "-12.7% (inactive)"},
      {"smiles": "Cc1ccc(O)cc1", "activity, negative = cell killing": "8.95% (inactive) and -5.08% (inactive)"},
      {"smiles": "CC(CCc1ccc2c(c1)OCO2)NN", "note": "(stereo unspecified)", "activity, negative = cell killing": "-0.872% (inactive)"}
    ]},
    {"system": "not listed separately", "assay": "Drug repurposing screens with cells derived from glioblastoma tumor samples (AID 1345199); also: nearly all actives have a fitted effect of over 40% in size", "details": "GBM patient neurospheres viability, ATP luminescence, 48 h; at 91.6 µM (top of the series); tumour line B", "procedure,_shortened": "as §1", "values": [
      {"smiles": "C1=CC2C3C=CC(C3)C2C1", "note": "(stereo unspecified)", "activity, negative = cell killing": "-14.6% (inactive)"},
      {"smiles": "COC(=O)c1c(Cl)c(Cl)c(C(=O)OC)c(Cl)c1Cl", "activity, negative = cell killing": "-13.9% (inactive)"},
      {"smiles": "c1ccc2occc2c1", "activity, negative = cell killing": "-4.88% (inactive)"}
    ]},
    {"system": "not listed separately", "assay": "Drug repurposing screens with cells derived from glioblastoma tumor samples (AID 1345199); also: nearly all actives have a fitted effect of over 40% in size", "details": "GBM patient neurospheres viability, ATP luminescence, 48 h; at 91.6 µM (top of the series); tumour line D", "procedure,_shortened": "as §1", "values": [
      {"smiles": "C1=CC2C3C=CC(C3)C2C1", "note": "(stereo unspecified)", "activity, negative = cell killing": "-19.1% (inactive)"},
      {"smiles": "COC(=O)c1c(Cl)c(Cl)c(C(=O)OC)c(Cl)c1Cl", "activity, negative = cell killing": "-16.3% (inactive)"},
      {"smiles": "c1ccc2occc2c1", "activity, negative = cell killing": "-16% (inactive)"}
    ]},
    {"system": "not listed separately", "assay": "Drug repurposing screens with cells derived from glioblastoma tumor samples (AID 1345199); also: nearly all actives have a fitted effect of over 40% in size", "details": "GBM patient neurospheres viability, ATP luminescence, 48 h; at 99.2 µM (top of the series); tumour line C", "procedure,_shortened": "as §1", "values": [
      {"smiles": "C1=CC2C3C=CC(C3)C2C1", "note": "(stereo unspecified)", "activity, negative = cell killing": "15.3% (inactive)"},
      {"smiles": "COC(=O)c1c(Cl)c(Cl)c(C(=O)OC)c(Cl)c1Cl", "activity, negative = cell killing": "-5.72% (inactive)"},
      {"smiles": "c1ccc2occc2c1", "activity, negative = cell killing": "4.01% (inactive)"}
    ]},
    {"system": "astro", "assay": "Drug repurposing screens with cells derived from glioblastoma tumor samples (AID 1345199)", "details": "viability, ATP luminescence, 48 h; series mostly up to 45.9 µM; activity, negative = cell killing: at the top concentration", "procedure,_shortened": "as §1", "values": [
      {"smiles": "CC(=O)Nc1ccc(S(=O)(=O)Nc2cc(C)on2)cc1", "activity, negative = cell killing": "-12.5% (inactive)"},
      {"smiles": "C[C@H]1NCc2cc(-c3ccc4c(=O)c(C(=O)O)cn(C5CC5)c4c3OC(F)F)ccc21", "activity, negative = cell killing": "10.1% (inactive)"},
      {"smiles": "COc1ccccc1OCC1CNC(=O)O1", "note": "(stereo unspecified)", "activity, negative = cell killing": "-11.3% (inactive)"},
      {"smiles": "CCC(C(=O)NC(=O)NC(C)=O)c1ccccc1", "note": "(stereo unspecified)", "activity, negative = cell killing": "-22.8% (inactive)"},
      {"smiles": "Cc1ccccc1C(=O)N1CC/C(=N\\OS(=O)(=O)O)c2ccc(Cl)cc21", "activity, negative = cell killing": "-24% (inactive)"},
      {"smiles": "C1=CC2C3C=CC(C3)C2C1", "note": "(stereo unspecified)", "activity, negative = cell killing": "-13.5% [at 91.6 µM] (inactive)"},
      {"smiles": "CC(C(=O)O)c1ccc(/C=C2\\CCCCC2=O)cc1", "note": "(stereo unspecified)", "activity, negative = cell killing": "-23.7% (inactive)"},
      {"smiles": "O=C(CO)[C@@H](O)[C@H](O)[C@@H](O)CO", "activity, negative = cell killing": "-8.67% (inactive)"},
      {"smiles": "CC(=O)N(CC(O)CO)c1c(I)c(C(=O)NCCO)c(I)c(C(=O)NCC(O)CO)c1I", "note": "(stereo unspecified)", "activity, negative = cell killing": "-11.1% (inactive)"},
      {"smiles": "O=C(O)[C@H](O)[C@@H](O)[C@H](O[C@@H]1O[C@H](CO)[C@H](O)[C@H](O)[C@H]1O)[C@H](O)CO", "activity, negative = cell killing": "-10.8% [at 21.2 µM] (inactive)"},
      {"smiles": "COC(=O)c1c(Cl)c(Cl)c(C(=O)OC)c(Cl)c1Cl", "activity, negative = cell killing": "-14% [at 91.6 µM] (inactive)"},
      {"smiles": "CC(NN)c1ccccc1", "note": "(stereo unspecified)", "activity, negative = cell killing": "2.39% (inactive)"},
      {"smiles": "c1ccc2occc2c1", "activity, negative = cell killing": "-17.6% [at 91.6 µM] (inactive)"},
      {"smiles": "CCCCCOc1ccc(C2SC(=O)NC2=O)cc1OCC", "note": "(stereo unspecified)", "activity, negative = cell killing": "-9.29% (inactive)"},
      {"smiles": "CCCc1c2oc(C(=O)O)cc(=O)c2cc2c(=O)cc(C(=O)O)n(CC)c12", "activity, negative = cell killing": "0.882% (inactive)"},
      {"smiles": "Cc1ccc(O)cc1", "Potency": "inactive"},
      {"smiles": "CC(CCc1ccc2c(c1)OCO2)NN", "note": "(stereo unspecified)", "activity, negative = cell killing": "-7.79% (inactive)"}
    ]}
  ]
}
